Assay outcomes deposited in PubChem by The Scripps Research Institute Molecular Screening Center.
hcDAF12 agonist = H. contortus DAF-12 nuclear receptor activators, primary screen, cell-based, luminescence, HEK293, lit1-tk-luc reporter; HEK293 hcDAF-12 lit1-tk-luc reporter; 0% DMSO, 100% Δ7-dafachronic acid; activation, % at 6.8 µM; hit rate 1.4% among 370,000;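 active means activation above the mean of all tested compounds plus 3 SD, cut at about 5.5% in these data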;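 further: 100% = response to 3 µM Δ7-dafachronic acid high control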
DAX1 inh-1 = DAX1 (NR0B1) inhibitors, primary screen, cell-based, HEK293, Gal4-DAX1, luciferase luminescence; inhibition, % at 6.75 µM; Nuclear receptor subfamily 0 group B member 1 (Homo sapiens), P51843; HEK293 Gal4-DAX1 luciferase reporter; hit rate 0.99% among 340,000;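 active means inhibition above the mean over all tested compounds plus 3 SD, cut at about 4.2% in these data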;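 further: 0% = DAX1-transfected cells with DMSO and 100% = empty-vector control cells with DMSO; inhibition shows as a rise in luminescence from relieved DAX1 repression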
Target sequence (P51843 207-470 limits assumed): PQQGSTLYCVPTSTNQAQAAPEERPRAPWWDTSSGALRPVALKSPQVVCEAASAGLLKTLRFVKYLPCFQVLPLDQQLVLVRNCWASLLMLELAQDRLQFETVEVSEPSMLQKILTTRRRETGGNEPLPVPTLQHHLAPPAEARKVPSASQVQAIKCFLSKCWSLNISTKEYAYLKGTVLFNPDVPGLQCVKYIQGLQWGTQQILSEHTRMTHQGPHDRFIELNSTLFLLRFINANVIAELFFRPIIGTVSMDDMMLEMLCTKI
AHR act = AHR activators, primary screen, cell-based, luminescence, luciferase reporter, human | Aryl hydrocarbon receptor (Homo sapiens), P35869 | AHR-responsive luciferase reporter cells | activation, % at 5 µM | hit rate 2.5% among 320,000 | AID 2796, 2010; in the data active means activation above about 47%;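 further: 0% = vehicle wells and 100% = reference agonist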
DAX1 inh-2 = DAX1 (NR0B1) inhibitors on StAR promoter, primary screen, cell-based, luminescence, SF-1 (NR5A1), full-length DAX-1; inhibition, % at 6.8 µM; HEK293T StAR-luciferase reporter, SF-1/DAX-1 repression relief; hit rate 1.1% among 370,000;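 active means inhibition above the mean over all tested compounds plus 3 SD, cut at about 3.6% in these data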;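 further: 0% = DAX-1 cells with DMSO and 100% = cells lacking DAX-1 with DMSO; higher inhibition means more luminescence from relief of DAX-1 repression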
ssDAF12 agonist = S. stercoralis DAF-12 nuclear receptor activators, primary screen, cell-based, luminescence, HEK293, GRIP1 co-expression, lit1-tk-luc. HEK293 ssDAF-12/GRIP1 lit1-tk-luc reporter; % of 3 µM dafachronic acid response. Nuclear hormone receptor DAF-12 (Strongyloides stercoralis). hit rate 1% among 370,000. activation, % at 6.8 µM;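 active means activation above the mean over all tested compounds plus 3 SD, cut at about 0.9% in these data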;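 further: 0% = DMSO-only wells and 100% = 3 µM delta7-dafachronic acid wells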
hgDAF-12 ag = H. glycines DAF-12 receptor agonists, primary screen, cell-based, luminescence, HEK293, GAL4 fusion, UAS-luciferase; Nuclear hormone receptor DAF-12 (Heterodera glycines), GAL4 fusion; HEK293 GAL4-hgDAF12 UAS-luciferase reporter, agonist luminescence; normalized to butyrate control; activation, % at 6.8 µM; hit rate 1.8% among 370,000; AID 687014, 2013;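 active means activation above a cutoff set at the mean of all screened compounds plus 3 SD, cut at about 10% in these data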;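 further: 0% = DMSO wells and 100% = sodium butyrate wells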
AHR act cf = AHR activators, confirmation, cell-based, luminescence, luciferase reporter, human; shares compounds with AHR act; human cells, AHR-responsive luciferase reporter; activation, % at 9 µM; hit rate 87% among 2,300; AID 2845, 2010; in the data active means activation above about 49%;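 further: HepG2 hepatoma cells carrying a DRE-driven firefly luciferase reporter; 0% = vehicle wells and 100% = reference agonist wells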
PXR act counter = human PXR activators, counter-screen for AHR activator project, cell-based, luciferase luminescence. hit rate 88% among 2,300. cell-based PXR reporter. shares compounds with AHR act. activation, % at 11.6 µM; in the data active means activation above about 11%;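 further: human hepatoma DPX-2 cells expressing full-length human PXR; 0% = DMSO and 100% = reference agonist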
DAX1 conf = DAX1 (NR0B1) inhibitors relieving SF-1 repression, confirmation, cell-based, luminescence, HEK293T, full-length DAX-1, SF-1 activated StAR promoter; shares compounds with DAX1 inh-2; inhibition, % at 6.8 µM; HEK293T StAR-promoter luciferase reporter, SF-1/DAX-1 repression; hit rate 87% among 2,400;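 active means inhibition above the average of every tested compound plus 3 SD, cut at about 3.8% in these data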;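 further: 0% = DAX-1 cells with DMSO and 100% = no DAX-1 control cells with DMSO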
SF1 mutant ctr = StAR reporter signal changes without DAX1, counter-screen for DAX1 inhibitor project, cell-based, luminescence, AF-2 mutant SF-1, transactivation; HEK293 StAR-luciferase, SF-1 AF2 mutant; AID 652136, 2013; hit rate 78% among 2,400; inhibition, % at 6.8 µM; shares compounds with DAX1 inh-2;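 active means inhibition above the mean of all tested compounds plus 3 SD, cut at about 3% in these data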;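 further: 0% = DAX-1 transfected cells with DMSO and 100% = cells without DAX-1 with DMSO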
LXR ag = LXR agonists, Gal4 luciferase reporter, confirmation, counter-screen for hcDAF-12 agonist project, cell-based, luminescence, HEK293, H. contortus campaign; shares compounds with hcDAF12 agonist; HEK293 Gal4-LXR tk-luc reporter, 24 h; normalized: DMSO 0%, positive control 100%; activation, % at 6.8 µM; 3,400 tested, under 10 active;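 active means mean percent activation of the reporter above a cutoff set as the average over tested compounds plus their standard deviation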
hcDAF12 ag = H. contortus DAF-12 receptor agonists, confirmation, cell-based, luminescence, HEK293, lit1-tk-luc, triplicate; shares compounds with hcDAF12 agonist; HEK293 hcDAF-12 lit1-tk-luc reporter; % of Δ7-dafachronic acid response; activation, % at 6.8 µM; hit rate 61% among 3,400; AID 743032, 2013;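 active means mean activation across triplicate tests above the threshold derived from the earlier primary screen, cut at about 5.5% in these data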;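 further: 0% = DMSO only wells and 100% = 3 µM Δ7-dafachronic acid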
* = called active by the depositor; . = no result given. Only some compounds are listed: those with a hit (about 5.7% of all), similar ones and a draw of the others.

SMILES	hcDAF12 agonist	DAX1 inh-1	AHR act	DAX1 inh-2	ssDAF12 agonist	hgDAF-12 ag	AHR act cf	PXR act counter	LXR ag	hcDAF12 ag	others
Cc1ccc(-n2c(C)nc3oc4ccccc4c(=O)c3c2=O)cc1	12*	2	91*	4.5*	1.8*	10	99*	11*	0	9.2*	DAX1 conf=8.5*;SF1 mutant ctr=6.1*
O=C(COC(=O)Cn1cnc2ccccc2c1=O)Nc1ccccc1OC(F)F	1	2	-1	1	-1	2	.	.	.	.
COc1ccc(Cl)cc1C(=O)Nc1ccc2c(c1)OCO2	7.3*	1	92*	3	1.5*	8	105*	81*	1	10*
Cc1ccccc1-c1nc(-c2ccc(Br)o2)no1	17*	4	102*	1	2.3*	10	127*	49*	1	12*
Cc1ccc(-c2ccc(/C=N/NC(N)=S)o2)cc1	10*	3	100*	0	1.7*	7	90*	13*	0	7.5*
Cc1cc2c(cc1S(=O)(=O)NCCc1ccc(Cl)cc1)OCC(=O)N2	-1	-1	-1	0	-1	-2	.	.	.	.
CC(C)C(=O)N[C@H]1[C@H](O)CCC[C@]12C(=O)N(Cc1ccccc1)c1ccccc12	-2	.	.	1	-1	3	.	.	.	.
O=C(NCCOc1ccccc1)c1ccccc1NC(=O)C1CCCO1 (stereo unspecified)	9.0*	1	1	5.6*	1	11*	.	.	1	10*	DAX1 conf=8.3*;SF1 mutant ctr=7.3*
Fc1ccccc1-c1nc(-c2ccccc2)no1	10*	1	93*	4	1.9*	10	126*	13*	2	18*
O=c1c2ccccc2[nH]c(=S)n1CCc1ccccc1	8.1*	1	121*	1	0	10	159*	38*	0	5.7*
Cc1nc2ccc3nc(NC(=O)C4COc5ccccc5O4)sc3c2s1 (stereo unspecified)	-1	0	5	0	0	1	.	.	.	.
O=C1N=c2ccc(Br)cc2=C1c1sc(=S)n(NS(=O)(=O)c2ccccc2)c1O	6.6*	0	83*	1	0	1	20	23*	0	3
CCn1c2ccccc2c2cc(NC(=O)CNCc3ccccc3OC)ccc21	-2	-2	25	-1	-1	4	.	.	.	.
O=C(c1cc(-c2ccc(Cl)c(Cl)c2)on1)N1CCCCC1	2	1	-3	1	0	7	.	.	.	.
Cc1cc(C)n2cc(-c3ccc(Cl)cc3)c(C(=O)O)c2n1	10*	1	96*	3	1.4*	8	106*	.	1	9.3*
O=C(Nc1ccccc1)C1=C[C@H](c2ccc3c(c2)OCO3)C[C@H](OCc2ccc(CO)cc2)O1	-1	1	8	0	-1	3	.	.	.	.
Cc1ccc(S(=O)(=O)N2CCOCC2)cc1NC(=O)COC(=O)CCOc1ccc(C(C)(C)C)cc1	-1	1	-2	2	-1	-2	.	.	.	.
Cc1c(C(=O)Nc2ccc(N3CCOCC3)cc2)oc2ccccc12	11*	1	85*	1	0	5	131*	19*	1	8.6*
CCc1ccc(CNC(=O)c2ccc(NC(=O)C3=CSCCO3)cc2)cc1	-2	0	-1	1	-1	0	.	.	.	.
CCN(CC)c1ccc(/C=N/N(c2ccccc2)c2ccccc2)c(O)c1	12*	0	94*	0	1.1*	6	90*	97*	0	5
COc1ccc(-n2nc3cc(N)c(Br)cc3n2)cc1	13*	5.8*	98*	2	1.2*	13*	124*	30*	1	12*
Fc1ccccc1-c1nc(-c2ccc(Br)o2)no1	17*	2	102*	3	2.3*	21*	143*	31*	2	17*
C=Cc1ccc(Cn2nc(-c3ccc(C)cc3)ccc2=O)cc1	0	-2	0	0	-1	-1	.	.	.	.
COc1ccc2[nH]c(=O)c(CNc3ccc(C)cc3C)cc2c1	2	0	8	1	-2	1	.	.	.	.
NC1=NC(=Nc2ccccc2)c2ccccc21	-3	1	-5	1	-1	0	.	.	.	.
NNc1nc2c(-c3ccc(Cl)cc3)nnn2c2ccccc12	8.1*	5.8*	97*	2	0	10	117*	16*	1	14*
O=C(COC(=O)CC1CCCC1)Nc1cc2c(cc1Cl)C(=O)c1ccccc1C2=O	9.1*	2	117*	3	0	7	139*	16*	1	6.1*
CCOc1cc(CNc2ccc(S(N)(=O)=O)cc2)ccc1OCC(=O)NC(C)(C)C	-2	1	1	-1	-1	-2	.	.	.	.
